Common to all, as to experiment: DAPPL (digital affinity profiling via proximity ligation, sequencing); 10 mM Tris-HCl pH 7.5, 50 mM NaCl, 1 mM DTT, 4% glycerol, room temperature, 30 min; GST-TFs on glutathione beads, 16-mer random dsDNA library, 0.1% formaldehyde crosslink after washing; high values mean tight binding
Holding throughout (conditions): protein: recombinant; tags: N-terminal GST; dsDNA, one strand shown

The target in one assay is T1, FLI1 (Homo sapiens, UniProt Q01543 1-452).
T1 sequence: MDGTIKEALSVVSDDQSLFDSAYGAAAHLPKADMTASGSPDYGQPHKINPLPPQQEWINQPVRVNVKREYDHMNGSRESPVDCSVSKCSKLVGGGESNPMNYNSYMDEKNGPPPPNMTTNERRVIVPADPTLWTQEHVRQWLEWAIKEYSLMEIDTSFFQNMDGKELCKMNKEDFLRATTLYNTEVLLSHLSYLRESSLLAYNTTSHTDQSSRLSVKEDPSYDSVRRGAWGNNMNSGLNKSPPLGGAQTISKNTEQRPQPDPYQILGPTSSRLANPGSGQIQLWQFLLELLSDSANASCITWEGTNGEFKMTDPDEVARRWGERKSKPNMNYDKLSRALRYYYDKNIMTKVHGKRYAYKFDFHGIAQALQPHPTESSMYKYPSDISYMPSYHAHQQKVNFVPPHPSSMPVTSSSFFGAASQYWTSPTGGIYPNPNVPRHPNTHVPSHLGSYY
In outline: (§1)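 After expression in yeast as GST fusions, human transcription factors were bound to glutathione beads, DNA-barcoded and mixed with a tag-only sample. The pools were incubated with 200 nmole of a 16-mer random double-stranded DNA library in Tris/NaCl/DTT/glycerol buffer (30 min, room temperature), washed and crosslinked with 0.1% formaldehyde. Proximity ligation with BsaI/T4 ligase ran for 1 h at 37 °C, before PCR amplification and sequencing on an Illumina NextSeq500. Binding signal is a hexamer's read frequency for a factor divided by its frequency for the tag-only sample.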

The target in another assay is T2, GABPA (Homo sapiens, UniProt Q06546 1-454).
T2 sequence: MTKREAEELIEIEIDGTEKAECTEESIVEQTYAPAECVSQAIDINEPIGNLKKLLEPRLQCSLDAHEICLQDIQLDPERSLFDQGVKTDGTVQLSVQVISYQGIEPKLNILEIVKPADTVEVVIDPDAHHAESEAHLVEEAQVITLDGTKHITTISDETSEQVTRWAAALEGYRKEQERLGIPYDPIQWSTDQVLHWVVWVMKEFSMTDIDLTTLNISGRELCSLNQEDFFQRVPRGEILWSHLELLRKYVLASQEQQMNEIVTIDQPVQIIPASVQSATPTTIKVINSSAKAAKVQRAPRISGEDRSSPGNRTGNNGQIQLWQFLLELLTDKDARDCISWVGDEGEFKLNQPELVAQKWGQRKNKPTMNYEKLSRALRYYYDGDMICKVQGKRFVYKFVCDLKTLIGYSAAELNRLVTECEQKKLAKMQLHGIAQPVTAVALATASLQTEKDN
In outline: as §1

In another assay the target is ELF1 (Homo sapiens, UniProt P32519 1-619). An outline of the steps:
as §1

A further assay has as its target T3, EHF (Homo sapiens, UniProt Q9NZC4 1-300).
T3 sequence: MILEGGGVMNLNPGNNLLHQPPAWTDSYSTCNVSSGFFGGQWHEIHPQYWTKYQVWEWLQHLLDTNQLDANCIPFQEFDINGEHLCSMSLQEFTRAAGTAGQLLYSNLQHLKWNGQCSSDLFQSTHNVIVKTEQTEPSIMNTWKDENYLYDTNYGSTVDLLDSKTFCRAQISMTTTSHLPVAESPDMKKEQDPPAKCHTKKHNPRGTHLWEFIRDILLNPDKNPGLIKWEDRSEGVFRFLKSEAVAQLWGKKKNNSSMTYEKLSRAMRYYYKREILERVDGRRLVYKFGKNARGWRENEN
An outline of the steps:
as §1

The target in another assay is SPIB (Homo sapiens, UniProt Q01892 1-262). In outline:
as §1

In the next assay the target is T4, ELK3 (Homo sapiens, UniProt P41970 1-407).
T4 sequence: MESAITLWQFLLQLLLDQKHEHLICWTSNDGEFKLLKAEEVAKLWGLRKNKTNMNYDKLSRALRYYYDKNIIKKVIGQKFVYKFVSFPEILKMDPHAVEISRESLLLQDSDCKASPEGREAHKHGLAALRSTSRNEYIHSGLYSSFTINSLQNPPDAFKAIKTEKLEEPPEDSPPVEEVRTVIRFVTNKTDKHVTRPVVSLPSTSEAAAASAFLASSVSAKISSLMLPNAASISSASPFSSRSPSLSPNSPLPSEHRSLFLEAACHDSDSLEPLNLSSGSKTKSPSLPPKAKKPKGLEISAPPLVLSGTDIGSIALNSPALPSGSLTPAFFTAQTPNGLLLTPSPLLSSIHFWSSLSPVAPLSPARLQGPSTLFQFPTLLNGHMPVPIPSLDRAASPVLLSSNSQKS
In outline:
as §1

The target in another assay is ETV5 (Homo sapiens, UniProt P41161 1-510). In outline: as §1
In the next assay the target is T5, SPIC (Homo sapiens, UniProt Q8N5J4 1-248).
T5 sequence: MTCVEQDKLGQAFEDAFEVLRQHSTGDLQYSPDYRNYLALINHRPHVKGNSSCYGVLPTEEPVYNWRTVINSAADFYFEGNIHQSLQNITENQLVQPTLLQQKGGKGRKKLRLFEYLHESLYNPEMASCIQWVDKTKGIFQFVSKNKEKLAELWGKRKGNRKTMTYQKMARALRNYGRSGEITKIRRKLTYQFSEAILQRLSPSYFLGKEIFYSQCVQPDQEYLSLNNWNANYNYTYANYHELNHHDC
In outline: as §1

The target of the next assay is ELF4 (Homo sapiens, UniProt Q99607 1-663). In outline:
as §1

Another assay addresses ETV1 (Homo sapiens, UniProt P50549 1-477). In outline: as §1
In another assay the target is T6, ETV3L (Homo sapiens, UniProt Q6ZN32 1-361).
T6 sequence: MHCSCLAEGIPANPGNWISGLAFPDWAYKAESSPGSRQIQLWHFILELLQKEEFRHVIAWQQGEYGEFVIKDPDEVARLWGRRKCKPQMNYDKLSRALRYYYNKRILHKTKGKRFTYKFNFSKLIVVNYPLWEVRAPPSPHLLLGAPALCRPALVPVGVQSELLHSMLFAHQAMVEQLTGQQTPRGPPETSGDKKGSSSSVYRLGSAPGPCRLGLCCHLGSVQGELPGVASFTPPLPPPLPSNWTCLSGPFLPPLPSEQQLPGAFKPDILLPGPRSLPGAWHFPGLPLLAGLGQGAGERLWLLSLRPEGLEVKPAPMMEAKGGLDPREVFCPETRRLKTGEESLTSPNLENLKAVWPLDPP
An outline of the steps:
as §1

In another assay the target is T7, ETV3 (Homo sapiens, UniProt P41162-2 1-143).
T7 sequence: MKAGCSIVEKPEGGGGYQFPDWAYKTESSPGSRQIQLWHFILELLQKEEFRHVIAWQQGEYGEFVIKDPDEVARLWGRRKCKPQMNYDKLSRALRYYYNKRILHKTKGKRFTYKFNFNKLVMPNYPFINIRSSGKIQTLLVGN
In outline:
as §1

The next assay concerns the target T8, ERG (Homo sapiens, UniProt P11308 1-479).
T8 sequence: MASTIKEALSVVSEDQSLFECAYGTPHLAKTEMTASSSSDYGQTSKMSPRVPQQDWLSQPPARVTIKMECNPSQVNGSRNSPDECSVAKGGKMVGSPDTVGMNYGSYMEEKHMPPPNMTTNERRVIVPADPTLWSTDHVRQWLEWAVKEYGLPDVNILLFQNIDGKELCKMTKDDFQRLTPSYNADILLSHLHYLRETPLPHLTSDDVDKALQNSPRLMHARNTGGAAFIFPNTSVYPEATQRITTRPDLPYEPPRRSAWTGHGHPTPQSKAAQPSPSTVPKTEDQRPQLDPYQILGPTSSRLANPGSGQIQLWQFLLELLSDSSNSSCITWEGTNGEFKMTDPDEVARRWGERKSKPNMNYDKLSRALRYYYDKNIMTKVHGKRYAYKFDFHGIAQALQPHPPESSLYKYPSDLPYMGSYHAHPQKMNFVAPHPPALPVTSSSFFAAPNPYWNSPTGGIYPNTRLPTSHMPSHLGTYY
An outline of the steps: as §1

Another assay deals with ETV6 (Homo sapiens, UniProt P41212 1-452). In outline: as §1
Chain of ETV6 (P41212 whole entry): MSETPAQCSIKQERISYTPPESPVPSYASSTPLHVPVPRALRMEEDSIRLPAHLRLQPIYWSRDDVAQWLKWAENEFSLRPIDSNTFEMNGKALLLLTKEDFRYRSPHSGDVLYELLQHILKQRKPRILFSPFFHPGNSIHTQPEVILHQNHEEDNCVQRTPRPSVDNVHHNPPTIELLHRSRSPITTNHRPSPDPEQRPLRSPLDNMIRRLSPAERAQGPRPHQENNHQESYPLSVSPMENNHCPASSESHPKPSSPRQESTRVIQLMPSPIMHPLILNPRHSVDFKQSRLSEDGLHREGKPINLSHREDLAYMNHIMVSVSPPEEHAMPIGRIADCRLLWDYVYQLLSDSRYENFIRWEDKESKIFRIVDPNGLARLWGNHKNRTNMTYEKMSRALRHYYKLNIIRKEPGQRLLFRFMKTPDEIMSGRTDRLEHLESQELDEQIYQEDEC

Chain of ELF4 (Q99607 whole entry): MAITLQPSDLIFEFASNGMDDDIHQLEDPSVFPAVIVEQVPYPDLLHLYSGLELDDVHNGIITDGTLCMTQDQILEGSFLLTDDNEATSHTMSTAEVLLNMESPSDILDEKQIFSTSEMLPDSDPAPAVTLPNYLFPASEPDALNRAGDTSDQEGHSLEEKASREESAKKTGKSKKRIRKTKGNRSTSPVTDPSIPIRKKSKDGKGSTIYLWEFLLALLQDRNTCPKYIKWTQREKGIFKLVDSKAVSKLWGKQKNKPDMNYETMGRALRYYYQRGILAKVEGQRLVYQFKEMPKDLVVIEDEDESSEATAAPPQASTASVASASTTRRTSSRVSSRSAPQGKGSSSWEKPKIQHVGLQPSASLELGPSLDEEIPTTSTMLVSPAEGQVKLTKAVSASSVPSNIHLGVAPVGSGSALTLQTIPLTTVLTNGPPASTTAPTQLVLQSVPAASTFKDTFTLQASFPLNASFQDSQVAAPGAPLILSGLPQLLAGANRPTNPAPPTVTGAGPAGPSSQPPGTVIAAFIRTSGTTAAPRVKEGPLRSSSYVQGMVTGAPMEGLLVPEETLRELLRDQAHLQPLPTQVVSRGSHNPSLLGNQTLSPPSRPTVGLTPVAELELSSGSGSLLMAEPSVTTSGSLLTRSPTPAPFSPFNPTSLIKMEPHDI
Chain of ETV5 (P41161 whole entry): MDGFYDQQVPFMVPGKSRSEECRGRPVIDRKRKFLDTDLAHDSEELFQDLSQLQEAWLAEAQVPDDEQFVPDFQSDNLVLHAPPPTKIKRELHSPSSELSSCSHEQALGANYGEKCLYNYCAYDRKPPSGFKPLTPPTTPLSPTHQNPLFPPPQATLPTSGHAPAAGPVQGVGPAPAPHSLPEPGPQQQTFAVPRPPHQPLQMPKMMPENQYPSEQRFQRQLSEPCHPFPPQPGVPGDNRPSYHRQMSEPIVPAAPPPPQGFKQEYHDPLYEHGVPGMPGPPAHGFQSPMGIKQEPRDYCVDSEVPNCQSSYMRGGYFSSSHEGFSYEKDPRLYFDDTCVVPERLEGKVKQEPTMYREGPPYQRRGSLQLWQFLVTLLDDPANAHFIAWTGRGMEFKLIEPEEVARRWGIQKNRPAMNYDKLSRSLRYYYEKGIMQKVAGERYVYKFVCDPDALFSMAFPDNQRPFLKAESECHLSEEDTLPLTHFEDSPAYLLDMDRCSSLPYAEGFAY
Chain of ETV1 (P50549 whole entry): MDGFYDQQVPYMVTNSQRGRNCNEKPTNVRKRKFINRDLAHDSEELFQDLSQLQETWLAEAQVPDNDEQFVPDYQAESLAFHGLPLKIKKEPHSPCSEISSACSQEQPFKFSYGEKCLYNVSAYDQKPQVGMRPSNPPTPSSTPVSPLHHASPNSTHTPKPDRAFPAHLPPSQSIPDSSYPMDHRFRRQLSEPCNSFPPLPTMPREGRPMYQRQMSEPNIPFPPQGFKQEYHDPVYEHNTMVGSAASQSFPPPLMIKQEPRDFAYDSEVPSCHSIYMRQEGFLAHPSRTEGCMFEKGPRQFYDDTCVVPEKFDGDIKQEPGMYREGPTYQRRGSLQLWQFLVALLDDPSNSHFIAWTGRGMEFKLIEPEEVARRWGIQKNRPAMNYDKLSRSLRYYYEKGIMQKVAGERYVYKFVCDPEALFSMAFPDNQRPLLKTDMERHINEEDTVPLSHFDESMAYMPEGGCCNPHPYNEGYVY
Chain of SPIB (Q01892 whole entry): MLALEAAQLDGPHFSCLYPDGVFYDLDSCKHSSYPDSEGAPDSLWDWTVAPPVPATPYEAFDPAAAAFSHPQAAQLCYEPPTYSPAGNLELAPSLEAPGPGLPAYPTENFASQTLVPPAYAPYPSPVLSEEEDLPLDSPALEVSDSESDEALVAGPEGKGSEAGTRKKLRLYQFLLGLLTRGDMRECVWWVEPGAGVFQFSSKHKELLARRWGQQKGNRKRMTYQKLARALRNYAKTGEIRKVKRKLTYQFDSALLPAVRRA
Chain of ELF1 (P32519 whole entry): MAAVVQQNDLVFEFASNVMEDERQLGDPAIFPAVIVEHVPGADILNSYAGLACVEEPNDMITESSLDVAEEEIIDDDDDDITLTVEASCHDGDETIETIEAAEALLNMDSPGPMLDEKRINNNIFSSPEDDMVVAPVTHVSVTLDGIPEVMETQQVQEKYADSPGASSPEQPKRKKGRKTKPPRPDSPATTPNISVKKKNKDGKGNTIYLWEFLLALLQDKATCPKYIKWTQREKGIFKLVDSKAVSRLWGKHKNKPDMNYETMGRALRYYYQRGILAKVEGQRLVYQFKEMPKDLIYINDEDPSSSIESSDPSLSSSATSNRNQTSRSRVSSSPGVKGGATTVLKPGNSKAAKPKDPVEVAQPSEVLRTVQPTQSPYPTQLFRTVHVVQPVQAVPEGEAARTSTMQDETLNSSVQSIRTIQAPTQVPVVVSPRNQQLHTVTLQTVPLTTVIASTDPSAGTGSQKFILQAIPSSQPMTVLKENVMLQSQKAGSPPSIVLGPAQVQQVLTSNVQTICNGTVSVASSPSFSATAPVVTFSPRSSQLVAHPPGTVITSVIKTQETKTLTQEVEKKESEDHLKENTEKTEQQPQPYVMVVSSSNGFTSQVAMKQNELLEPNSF

In the case of GGACTC, the binding signal with FLI1 is 1.08 fold enrichment (6-mer frequency, TF over GST control); with GABPA, 1.07 fold enrichment (6-mer frequency, TF over GST control); in the assay with ELF1, 1.09 fold enrichment (6-mer frequency, TF over GST control); with EHF, 1.12 fold enrichment (6-mer frequency, TF over GST control); in the assay with SPIB, 1.05 fold enrichment (6-mer frequency, TF over GST control); with ELK3, 1.04 fold enrichment (6-mer frequency, TF over GST control). Further, the binding signal with ETV5 is 1.08 fold enrichment (6-mer frequency, TF over GST control); in the assay with SPIC, 1.01 fold enrichment (6-mer frequency, TF over GST control); with ELF4 it was 1.13 fold enrichment (6-mer frequency, TF over GST control); in the assay with ETV1, 1.07 fold enrichment (6-mer frequency, TF over GST control); in the assay with ETV3L it was 1.03 fold enrichment (6-mer frequency, TF over GST control); with ETV3, 1.08 fold enrichment (6-mer frequency, TF over GST control).

For GGCTCG, the binding signal is 1.06 fold enrichment (6-mer frequency, TF over GST control) in the assay with FLI1; 1.02 fold enrichment (6-mer frequency, TF over GST control) in the assay with GABPA; 1.02 fold enrichment (6-mer frequency, TF over GST control) in the assay with ERG; 1.05 fold enrichment (6-mer frequency, TF over GST control) with ELF1; 1.12 fold enrichment (6-mer frequency, TF over GST control) in the assay with SPIB; 1.01 fold enrichment (6-mer frequency, TF over GST control) with ETV5. For the same sequence, the binding signal was 1.12 fold enrichment (6-mer frequency, TF over GST control) with SPIC; 1.06 fold enrichment (6-mer frequency, TF over GST control) with ELF4; 1.01 fold enrichment (6-mer frequency, TF over GST control) with ETV1; 1.09 fold enrichment (6-mer frequency, TF over GST control) in the assay with ETV3L; 1.06 fold enrichment (6-mer frequency, TF over GST control) in the assay with ETV6.

The record behind these values is paper PMC7862700, “An all-to-all approach to the identification of sequence-specific readers for epigenetic DNA modifications on cytosine”.
